Laboratory results reported in the supplement of paper PMC9694430.

Experiments:
Test in all cases: thermal shift delta Tm vs DMSO control; higher = stronger stabilization (binding)
Conditions in all cases: 12.5 µM; protein concentration 2 µM
LOC_OS04G57630-cb004 = system: LOC_OS04G57630-cb004
In short: (§1)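 Rice kinase domain constructs, made in E. coli and purified, were placed in 96-well plates at 2 μM in 19.5 μl of 100 mM potassium phosphate pH 7.5, 150 mM NaCl, 10% glycerol and 5 × SYPRO Orange, with compound in DMSO. A temperature ramp from 25°C to 95°C at 0.05°C/s was used for differential scanning fluorimetry. The melting temperature shift is a triplicate mean compared with DMSO-only protein, derived from Boltzmann fits.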

LOC_OS05G07850-cb002 = system: LOC_OS05G07850-cb002
In short: as §1

LOC_OS05G16824-cb004 = system: LOC_OS05G16824-cb004
In short: as §1

LOC_OS05G28520-cb001 = system: LOC_OS05G28520-cb001
In short: as §1

LOC_OS05G30820-cb001 = system: LOC_OS05G30820-cb001
In short: as §1

LOC_OS05G43570-cb004 = system: LOC_OS05G43570-cb004
In short: as §1

LOC_OS06G16330-cb003 = system: LOC_OS06G16330-cb003
In short: as §1

LOC_OS06G22820-cb001 = system: T1, LOC_OS06G22820-cb001
T1 sequence (whole entry): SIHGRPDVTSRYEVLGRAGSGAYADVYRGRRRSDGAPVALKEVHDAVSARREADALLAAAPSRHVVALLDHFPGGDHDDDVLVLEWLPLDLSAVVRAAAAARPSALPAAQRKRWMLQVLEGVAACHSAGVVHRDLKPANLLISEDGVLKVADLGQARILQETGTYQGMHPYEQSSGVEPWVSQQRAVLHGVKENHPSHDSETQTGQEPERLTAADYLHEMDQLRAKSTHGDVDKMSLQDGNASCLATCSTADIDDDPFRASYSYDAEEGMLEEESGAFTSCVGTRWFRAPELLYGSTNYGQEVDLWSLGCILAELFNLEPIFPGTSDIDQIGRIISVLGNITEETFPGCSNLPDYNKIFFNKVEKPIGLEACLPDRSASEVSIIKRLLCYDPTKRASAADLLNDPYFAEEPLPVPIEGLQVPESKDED
In short: as §1

LOC_OS07G06570-cb004 = system: LOC_OS07G06570-cb004
In short: as §1

LOC_OS07G07230-cb001 = system: LOC_OS07G07230-cb001
In short: as §1
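Also: purified Escherichia coli-expressed rice kinase domain construct.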

LOC_OS06G16330-cb003, sequence (as listed by the source): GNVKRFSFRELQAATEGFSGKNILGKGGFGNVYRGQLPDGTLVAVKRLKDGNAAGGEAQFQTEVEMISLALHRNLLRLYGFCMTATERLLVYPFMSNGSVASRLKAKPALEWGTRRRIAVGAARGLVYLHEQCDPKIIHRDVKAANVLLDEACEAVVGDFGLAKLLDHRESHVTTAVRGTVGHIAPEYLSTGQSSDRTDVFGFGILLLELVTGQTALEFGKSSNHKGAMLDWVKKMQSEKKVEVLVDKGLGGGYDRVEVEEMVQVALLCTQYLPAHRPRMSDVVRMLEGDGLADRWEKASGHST

Structure (SMILES) | thermal shift delta Tm (LOC_OS04G57630-cb004) | thermal shift delta Tm (LOC_OS05G07850-cb002) | thermal shift delta Tm (LOC_OS05G16824-cb004) | thermal shift delta Tm (LOC_OS05G28520-cb001) | thermal shift delta Tm (LOC_OS05G30820-cb001) | thermal shift delta Tm (LOC_OS05G43570-cb004) | thermal shift delta Tm (LOC_OS06G16330-cb003) | thermal shift delta Tm (LOC_OS06G22820-cb001) | thermal shift delta Tm (LOC_OS07G06570-cb004) | thermal shift delta Tm (LOC_OS07G07230-cb001)
O=C(/C=C/c1ccc(O)c(O)c1)c1ccc(O)cc1O [Butein] | 2.45 °C | 8.49 °C | 4.48 °C | 1.45 °C | 0.81 °C | 1.93 °C | 4.87 °C | 2.16 °C | 1.46 °C | 0.82 °C
O=C(Nc1cccc(C(F)(F)F)c1)c1cccc2cc(Oc3cc(CO)ncn3)ccc12 | 0.45 °C | -0.21 °C | -4.53 °C | 0.52 °C | 0.8 °C | 0.31 °C | -0.18 °C | 0.78 °C | 0.98 °C | 0.86 °C
Oc1cccc(-c2nc(N3CCOCC3)c3oc4ncccc4c3n2)c1 | -0.25 °C | 0.47 °C | 1.57 °C | 0.51 °C | 0.49 °C | 0.69 °C | 0.07 °C | 0.82 °C | 1.15 °C | 0.33 °C
Cc1c(C(=O)N2CCOc3ccc(-c4ccc(N)nc4)cc3C2)ccc(S(C)(=O)=O)c1F | 0.14 °C | 0.91 °C | -4.24 °C | 0.33 °C | 0.36 °C | 0.13 °C | 1.82 °C | 0.73 °C | 0.94 °C | 0.23 °C
CCOc1cc2ncc(C#N)c(Nc3ccc(OCc4ccccn4)c(Cl)c3)c2cc1NC(=O)/C=C/CN(C)C [Neratinib (HKI-272)] | 1.3 °C | 2.1 °C | -0.55 °C | 0.73 °C | 0.56 °C | 0.35 °C | 0.45 °C | 0.9 °C | 1.96 °C | 0.81 °C
CC#CC(=O)N1CCC[C@H]1c1nc(-c2ccc(C(=O)Nc3ccccn3)cc2)c2c(N)nccn12 [Acalabrutinib (ACP-196)] | 0.54 °C | 1.21 °C | -2.72 °C | 0.31 °C | 0.59 °C | 0.02 °C | 0.81 °C | 0.52 °C | 1.01 °C | 0.32 °C
CNC(=O)c1ccc(C)c(-n2c(C)cc(OCc3ccc(F)cc3F)c(Br)c2=O)c1 | 0.7 °C | 0.4 °C | 0.62 °C | 0.4 °C | 0.44 °C | 0.56 °C | 0.1 °C | 0.38 °C | 0.59 °C | -0.01 °C
COc1cc(-c2cc(-c3ccc(N4CCNCC4)cc3)cnc2C)cc(OC)c1OC | 0.42 °C | 3.83 °C | 0.31 °C | 0.5 °C | 0.25 °C | 0.17 °C | 2.03 °C | 0.21 °C | 0.35 °C | 0.01 °C
Fc1ccc2[nH]ccc2c1-c1nc(N2CCOCC2)c2sc(CN3CCN(CC4CC4)CC3)cc2n1 | -0.15 °C | 2.07 °C | -1.52 °C | 0.19 °C | 0.44 °C | 0.12 °C | -0.11 °C | 0.53 °C | 0.96 °C | 0.95 °C
O=C(O)[C@]1(Cc2cccc(Nc3nccs3)n2)CC[C@@H](Oc2cccc(Cl)c2F)CC1 | 1.26 °C | 13 °C | 2.5 °C | 0.88 °C | 4.08 °C | 0.24 °C | 20.6 °C | 0.38 °C | 0.16 °C | -1.36 °C
C=CC(=O)Nc1cccc(C)c1Nc1ncc2cc(-c3c(Cl)c(OC)cc(OC)c3Cl)ccc2n1 | 0.51 °C | 0.53 °C | -0.76 °C | 0.18 °C | 0.34 °C | 0.48 °C | -5.85 °C | 0.33 °C | 0.84 °C | 0.04 °C
CCc1cncnc1N1CCN(Cc2nc3ccc(C(F)(F)F)cc3[nH]2)CC1 | -0.2 °C | -0.11 °C | -2.67 °C | -0.08 °C | 0.66 °C | 0.46 °C | 0.02 °C | 0.76 °C | 0.84 °C | -0.27 °C
O=C(Nc1nc2cccc(-c3ccc(CN4CCS(=O)(=O)CC4)cc3)n2n1)C1CC1 [Filgotinib (GLPG0634)] | 0 °C | 4.98 °C | 1.83 °C | 0.76 °C | 0.46 °C | 0.12 °C | 5.12 °C | 0.31 °C | 0.9 °C | 0.58 °C
CC1Oc2cc(cnc2N)-c2c(nn(C)c2C#N)CN(C)C(=O)c2ccc(F)cc21 (stereo not given) | 0.38 °C | 2.16 °C | -1.64 °C | 0.23 °C | 0.66 °C | 0.83 °C | 10.9 °C | 0.16 °C | 0.86 °C | 0.75 °C
O=C(NOCC1CC1)c1ccc(F)c(F)c1Nc1ccc(I)cc1Cl | 0.14 °C | 1.54 °C | 2.02 °C | 1.8 °C | 0.63 °C | 1.06 °C | 0.69 °C | 1.27 °C | 1.57 °C | 0.31 °C
CCn1c(N)c(C(=O)NC)c(=O)c2ccc(C#CC(C)(O)COC)nc21 (stereo not given) | 0.45 °C | 5.21 °C | 3.79 °C | 0.37 °C | 0.73 °C | 0.13 °C | 0.51 °C | 0.3 °C | 1.2 °C | -0.09 °C
COc1cc2ncnc(Oc3cccc(NC(=O)Nc4cc(C(C)(C)C(F)(F)F)on4)c3)c2cc1OC | 0.6 °C | 2.95 °C | -2.76 °C | 0.72 °C | 0.54 °C | 0.45 °C | 0.19 °C | 0.58 °C | 1.77 °C | 0.79 °C
CC[C@@](C)(Nc1ccnc(-c2c[nH]c3ncccc23)n1)C(=O)NCC(F)(F)F [Decernotinib (VX-509)] | 0.07 °C | 9.28 °C | 2.45 °C | 0.87 °C | 0.49 °C | 0.57 °C | 8.57 °C | 0.47 °C | 0.54 °C | 0.24 °C
CC(C)n1ncnc1-c1cn2c(n1)-c1ccc(O[C@@H](C)C(N)=O)cc1OCC2 | -0.03 °C | -0.96 °C | -0.54 °C | 0.38 °C | 0.25 °C | 0.23 °C | -0.02 °C | 0.43 °C | 0.88 °C | 0.22 °C
CN1CCN(Cc2ccc(-c3cnc4[nH]cc(-c5ccc6[nH]ccc6c5)c4c3)cc2)CC1 | 11.1 °C | 15.3 °C | 11.2 °C | 2.09 °C | 1.88 °C | 1.74 °C | 13.7 °C | 0.7 °C | 1.92 °C | 0.61 °C
